For one sequence, binding signal results are on record in PMC7862700, “An all-to-all approach to the identification of sequence-specific readers for epigenetic DNA modifications on cytosine”.

Common to all, as to experiment: DAPPL (digital affinity profiling via proximity ligation, sequencing); 10 mM Tris-HCl pH 7.5, 50 mM NaCl, 1 mM DTT, 4% glycerol, room temperature, 30 min; GST-TFs on glutathione beads, 16-mer random dsDNA library, 0.1% formaldehyde crosslink after washing; high values mean tight binding
Test [1] deals with T1, FLI1 (Homo sapiens, UniProt Q01543 1-452).
T1 sequence: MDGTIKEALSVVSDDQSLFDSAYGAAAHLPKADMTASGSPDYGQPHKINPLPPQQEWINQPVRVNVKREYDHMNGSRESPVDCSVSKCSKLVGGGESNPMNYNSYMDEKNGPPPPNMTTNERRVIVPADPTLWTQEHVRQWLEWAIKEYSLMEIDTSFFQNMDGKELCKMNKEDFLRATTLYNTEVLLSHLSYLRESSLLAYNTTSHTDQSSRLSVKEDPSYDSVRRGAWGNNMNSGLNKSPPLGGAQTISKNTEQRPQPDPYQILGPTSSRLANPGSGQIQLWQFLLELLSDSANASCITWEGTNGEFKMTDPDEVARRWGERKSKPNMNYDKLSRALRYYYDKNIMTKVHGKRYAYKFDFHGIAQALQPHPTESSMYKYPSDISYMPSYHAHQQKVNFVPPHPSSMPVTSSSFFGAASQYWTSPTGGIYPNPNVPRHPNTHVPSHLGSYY
The following applies: protein: recombinant; tags: N-terminal GST; dsDNA, one strand shown. The gist of the method: (§1)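 Sequencing on an Illumina NextSeq500 followed washing, crosslinking with 0.1% formaldehyde, proximity ligation (BsaI/T4 ligase, 1 h, 37 °C) and PCR amplification of pools that had been incubated for 30 min at room temperature with 200 nmole of a random double-stranded 16-mer DNA library in Tris/NaCl/DTT/glycerol buffer. Each pool held DNA-barcoded human transcription factors, expressed in yeast as GST fusions and captured on glutathione beads, plus a tag-only sample. Binding signal is a hexamer's read frequency for a factor divided by its frequency in the tag-only sample.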

Test [2] has as its target T2, ELK1 (Homo sapiens, UniProt P19419 1-428).
T2 sequence: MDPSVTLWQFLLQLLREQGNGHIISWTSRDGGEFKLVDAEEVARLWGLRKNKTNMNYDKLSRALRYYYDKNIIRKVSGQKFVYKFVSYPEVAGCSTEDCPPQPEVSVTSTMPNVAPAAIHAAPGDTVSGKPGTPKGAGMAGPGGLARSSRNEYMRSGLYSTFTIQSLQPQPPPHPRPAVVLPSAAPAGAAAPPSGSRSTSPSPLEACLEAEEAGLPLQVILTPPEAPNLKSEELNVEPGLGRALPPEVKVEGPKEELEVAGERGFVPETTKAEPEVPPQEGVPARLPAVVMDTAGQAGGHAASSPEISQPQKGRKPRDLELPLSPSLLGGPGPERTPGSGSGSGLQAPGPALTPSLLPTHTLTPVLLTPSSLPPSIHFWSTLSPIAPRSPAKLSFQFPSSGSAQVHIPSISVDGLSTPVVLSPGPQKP
Particulars: protein: recombinant; tags: N-terminal GST; dsDNA, one strand shown. The gist of the method: as §1

For test [3], the target named is T3, GABPA (Homo sapiens, UniProt Q06546 1-454).
T3 sequence: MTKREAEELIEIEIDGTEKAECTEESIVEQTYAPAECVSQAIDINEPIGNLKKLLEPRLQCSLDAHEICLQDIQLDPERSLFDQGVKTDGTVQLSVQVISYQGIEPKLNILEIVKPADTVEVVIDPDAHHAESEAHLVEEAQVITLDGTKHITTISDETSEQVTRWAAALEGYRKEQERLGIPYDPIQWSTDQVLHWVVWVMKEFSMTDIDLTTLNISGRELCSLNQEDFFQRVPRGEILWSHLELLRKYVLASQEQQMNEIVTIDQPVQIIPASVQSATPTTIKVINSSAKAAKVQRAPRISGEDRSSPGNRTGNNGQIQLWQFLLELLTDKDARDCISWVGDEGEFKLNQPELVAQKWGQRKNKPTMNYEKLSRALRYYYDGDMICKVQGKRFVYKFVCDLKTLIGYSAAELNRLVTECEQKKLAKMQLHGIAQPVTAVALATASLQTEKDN
The following applies: protein: recombinant; tags: N-terminal GST; dsDNA, one strand shown. The gist of the method:
as §1

The target of test [4] is T4, ERG (Homo sapiens, UniProt P11308 1-479).
T4 sequence: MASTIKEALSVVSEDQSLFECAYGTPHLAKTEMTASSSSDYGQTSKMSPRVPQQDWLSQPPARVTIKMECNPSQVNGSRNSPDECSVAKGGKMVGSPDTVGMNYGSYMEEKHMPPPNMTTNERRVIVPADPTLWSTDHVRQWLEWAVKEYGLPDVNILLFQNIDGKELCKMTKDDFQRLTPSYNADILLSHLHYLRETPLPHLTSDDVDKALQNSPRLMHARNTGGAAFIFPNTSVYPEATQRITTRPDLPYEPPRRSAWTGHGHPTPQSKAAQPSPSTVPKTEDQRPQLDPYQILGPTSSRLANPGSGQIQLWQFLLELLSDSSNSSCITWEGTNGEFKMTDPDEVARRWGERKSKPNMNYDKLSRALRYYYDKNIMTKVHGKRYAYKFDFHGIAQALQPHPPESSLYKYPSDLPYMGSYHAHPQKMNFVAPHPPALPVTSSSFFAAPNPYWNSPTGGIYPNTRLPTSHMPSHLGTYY
The following applies: protein: recombinant; tags: N-terminal GST; dsDNA, one strand shown. The gist of the method:
as §1

For test [5], the target named is ELF1 (Homo sapiens, UniProt P32519 1-619). Particulars: protein: recombinant; tags: N-terminal GST; dsDNA, one strand shown. The gist of the method: as §1
Sequence of ELF1 (P32519 whole entry): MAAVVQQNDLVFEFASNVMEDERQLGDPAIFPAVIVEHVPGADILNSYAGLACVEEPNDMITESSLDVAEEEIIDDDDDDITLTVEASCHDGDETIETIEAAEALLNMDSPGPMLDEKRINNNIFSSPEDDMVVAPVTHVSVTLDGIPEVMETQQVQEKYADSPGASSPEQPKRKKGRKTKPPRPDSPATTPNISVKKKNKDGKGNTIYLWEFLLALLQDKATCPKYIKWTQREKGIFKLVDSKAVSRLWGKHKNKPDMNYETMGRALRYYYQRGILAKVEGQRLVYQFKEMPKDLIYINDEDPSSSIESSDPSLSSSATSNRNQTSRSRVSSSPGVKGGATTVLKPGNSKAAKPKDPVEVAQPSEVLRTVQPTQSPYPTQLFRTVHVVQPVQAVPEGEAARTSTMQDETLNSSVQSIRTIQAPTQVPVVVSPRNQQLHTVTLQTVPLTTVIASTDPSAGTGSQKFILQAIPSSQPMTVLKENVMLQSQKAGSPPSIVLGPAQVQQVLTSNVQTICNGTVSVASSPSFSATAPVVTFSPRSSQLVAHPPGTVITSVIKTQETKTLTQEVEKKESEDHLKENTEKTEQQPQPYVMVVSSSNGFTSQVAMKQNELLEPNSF
The target in test [6] is T5, EHF (Homo sapiens, UniProt Q9NZC4 1-300).
T5 sequence: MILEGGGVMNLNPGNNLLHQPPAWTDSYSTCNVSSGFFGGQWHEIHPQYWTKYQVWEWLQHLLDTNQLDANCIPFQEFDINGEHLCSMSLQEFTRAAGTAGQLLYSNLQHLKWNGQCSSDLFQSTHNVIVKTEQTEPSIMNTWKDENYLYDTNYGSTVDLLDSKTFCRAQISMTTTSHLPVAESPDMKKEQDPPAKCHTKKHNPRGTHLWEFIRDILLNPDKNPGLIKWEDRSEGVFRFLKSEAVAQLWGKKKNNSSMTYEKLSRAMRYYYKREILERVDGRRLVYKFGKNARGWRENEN
Particulars: protein: recombinant; tags: N-terminal GST; dsDNA, one strand shown. The gist of the method: as §1

In test [7] the target is SPI1 (Homo sapiens, UniProt P17947 1-270). Particulars: protein: recombinant; tags: N-terminal GST; dsDNA, one strand shown. The gist of the method:
as §1

The target in test [8] is SPIB (Homo sapiens, UniProt Q01892 1-262). The following applies: protein: recombinant; tags: N-terminal GST; dsDNA, one strand shown. The gist of the method:
as §1

Test [9] concerns the target T6, FEV (Homo sapiens, UniProt Q99581 1-238).
T6 sequence: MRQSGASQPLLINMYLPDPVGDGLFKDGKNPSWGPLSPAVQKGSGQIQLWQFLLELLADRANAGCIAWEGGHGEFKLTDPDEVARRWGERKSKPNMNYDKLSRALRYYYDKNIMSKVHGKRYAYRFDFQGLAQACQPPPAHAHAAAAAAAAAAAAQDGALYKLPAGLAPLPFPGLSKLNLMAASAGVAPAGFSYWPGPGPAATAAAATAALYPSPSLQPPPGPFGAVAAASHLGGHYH
The following applies: protein: recombinant; tags: N-terminal GST; dsDNA, one strand shown. The gist of the method: as §1

In test [10] the target is ETV5 (Homo sapiens, UniProt P41161 1-510). Particulars: protein: recombinant; tags: N-terminal GST; dsDNA, one strand shown. The gist of the method:
as §1

For test [11], the target named is HSF1 (Homo sapiens, UniProt Q00613 1-529). Particulars: protein: recombinant; tags: N-terminal GST; chain copies: 3; dsDNA, one strand shown. The gist of the method:
as §1

Test [12] concerns the target T7, SPIC (Homo sapiens, UniProt Q8N5J4 1-248).
T7 sequence: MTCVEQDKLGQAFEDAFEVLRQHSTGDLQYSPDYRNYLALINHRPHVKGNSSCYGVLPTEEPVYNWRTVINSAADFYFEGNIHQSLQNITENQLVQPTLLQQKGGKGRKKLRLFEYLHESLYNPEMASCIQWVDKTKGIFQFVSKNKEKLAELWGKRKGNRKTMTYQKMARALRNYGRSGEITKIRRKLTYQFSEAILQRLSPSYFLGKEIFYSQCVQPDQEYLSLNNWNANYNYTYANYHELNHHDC
The following applies: protein: recombinant; tags: N-terminal GST; dsDNA, one strand shown. The gist of the method: as §1

For test [13], the target named is ELF4 (Homo sapiens, UniProt Q99607 1-663). Particulars: protein: recombinant; tags: N-terminal GST; dsDNA, one strand shown. The gist of the method:
as §1

Test [14] concerns the target T8, ELK4 (Homo sapiens, UniProt P28324-2 1-405).
T8 sequence: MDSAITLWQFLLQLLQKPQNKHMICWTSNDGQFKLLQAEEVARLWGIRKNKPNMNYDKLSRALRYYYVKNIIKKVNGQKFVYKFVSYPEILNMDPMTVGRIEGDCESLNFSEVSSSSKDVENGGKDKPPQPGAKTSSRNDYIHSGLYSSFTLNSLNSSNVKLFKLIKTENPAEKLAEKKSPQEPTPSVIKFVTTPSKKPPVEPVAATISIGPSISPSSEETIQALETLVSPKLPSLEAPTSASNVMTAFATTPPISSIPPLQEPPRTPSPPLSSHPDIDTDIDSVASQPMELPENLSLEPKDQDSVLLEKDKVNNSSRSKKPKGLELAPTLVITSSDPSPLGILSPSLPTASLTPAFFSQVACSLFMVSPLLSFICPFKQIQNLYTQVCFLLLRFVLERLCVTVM
The following applies: protein: recombinant; tags: N-terminal GST; dsDNA, one strand shown. The gist of the method:
as §1

The target in test [15] is T9, ETV2 (Homo sapiens, UniProt O00321 1-342).
T9 sequence: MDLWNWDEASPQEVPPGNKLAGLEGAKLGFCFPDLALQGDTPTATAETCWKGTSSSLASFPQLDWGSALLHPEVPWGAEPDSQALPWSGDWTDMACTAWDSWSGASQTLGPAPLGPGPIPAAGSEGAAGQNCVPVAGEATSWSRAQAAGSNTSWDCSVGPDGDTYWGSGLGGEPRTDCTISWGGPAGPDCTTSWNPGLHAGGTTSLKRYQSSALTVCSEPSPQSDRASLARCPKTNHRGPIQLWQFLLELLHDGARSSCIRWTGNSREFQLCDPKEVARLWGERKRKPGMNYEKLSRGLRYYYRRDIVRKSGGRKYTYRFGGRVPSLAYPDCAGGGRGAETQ
The following applies: protein: recombinant; tags: N-terminal GST; dsDNA, one strand shown. The gist of the method: as §1

For test [16], the target named is T10, ELF3 (Homo sapiens, UniProt P78545 1-371).
T10 sequence: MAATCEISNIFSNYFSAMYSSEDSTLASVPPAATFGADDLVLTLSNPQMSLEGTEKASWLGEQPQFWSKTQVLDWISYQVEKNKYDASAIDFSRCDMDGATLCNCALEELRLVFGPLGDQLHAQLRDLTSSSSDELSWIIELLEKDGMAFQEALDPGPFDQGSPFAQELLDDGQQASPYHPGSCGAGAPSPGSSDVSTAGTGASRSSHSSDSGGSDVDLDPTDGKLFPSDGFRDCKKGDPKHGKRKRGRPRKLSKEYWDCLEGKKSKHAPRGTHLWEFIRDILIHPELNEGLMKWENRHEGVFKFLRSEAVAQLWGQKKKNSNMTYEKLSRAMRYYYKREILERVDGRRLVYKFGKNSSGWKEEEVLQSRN
Particulars: protein: recombinant; tags: N-terminal GST; dsDNA, one strand shown. The gist of the method:
as §1

Test [17] deals with CRX (Homo sapiens, UniProt O43186 1-299). Particulars: protein: recombinant; tags: N-terminal GST; dsDNA, one strand shown. The gist of the method:
as §1

Test [18] deals with ETV1 (Homo sapiens, UniProt P50549 1-477). Particulars: protein: recombinant; tags: N-terminal GST; dsDNA, one strand shown. The gist of the method:
as §1

Sequence of CRX (O43186 whole entry): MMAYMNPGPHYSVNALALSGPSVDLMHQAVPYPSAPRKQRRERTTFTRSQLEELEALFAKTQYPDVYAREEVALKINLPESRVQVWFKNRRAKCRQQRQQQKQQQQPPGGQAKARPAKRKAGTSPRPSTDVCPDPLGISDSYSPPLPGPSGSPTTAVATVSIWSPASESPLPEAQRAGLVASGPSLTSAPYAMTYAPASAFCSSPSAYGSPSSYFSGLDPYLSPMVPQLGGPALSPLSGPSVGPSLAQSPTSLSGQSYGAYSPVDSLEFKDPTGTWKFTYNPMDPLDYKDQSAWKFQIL
Sequence of SPIB (Q01892 whole entry): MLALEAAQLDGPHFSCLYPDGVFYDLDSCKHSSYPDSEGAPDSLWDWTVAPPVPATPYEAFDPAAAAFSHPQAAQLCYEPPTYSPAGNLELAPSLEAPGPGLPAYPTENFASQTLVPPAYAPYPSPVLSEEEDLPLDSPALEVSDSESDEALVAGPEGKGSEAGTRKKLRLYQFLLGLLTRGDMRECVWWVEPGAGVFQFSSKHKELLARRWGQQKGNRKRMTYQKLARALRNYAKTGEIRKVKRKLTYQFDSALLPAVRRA
Sequence of ETV5 (P41161 whole entry): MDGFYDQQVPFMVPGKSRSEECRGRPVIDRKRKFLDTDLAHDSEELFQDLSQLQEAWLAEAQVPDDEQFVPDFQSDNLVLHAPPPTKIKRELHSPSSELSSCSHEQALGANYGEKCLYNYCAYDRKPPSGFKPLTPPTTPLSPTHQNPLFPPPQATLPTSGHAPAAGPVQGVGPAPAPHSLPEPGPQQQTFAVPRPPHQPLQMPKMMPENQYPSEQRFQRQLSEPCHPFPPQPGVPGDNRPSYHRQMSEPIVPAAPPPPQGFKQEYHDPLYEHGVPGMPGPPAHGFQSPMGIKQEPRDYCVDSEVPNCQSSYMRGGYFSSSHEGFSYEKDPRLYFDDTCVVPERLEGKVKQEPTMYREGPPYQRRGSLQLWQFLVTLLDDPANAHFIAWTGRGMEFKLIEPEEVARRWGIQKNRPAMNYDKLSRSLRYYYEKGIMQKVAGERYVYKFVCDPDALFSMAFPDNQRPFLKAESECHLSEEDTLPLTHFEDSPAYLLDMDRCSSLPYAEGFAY
Sequence of ELF4 (Q99607 whole entry): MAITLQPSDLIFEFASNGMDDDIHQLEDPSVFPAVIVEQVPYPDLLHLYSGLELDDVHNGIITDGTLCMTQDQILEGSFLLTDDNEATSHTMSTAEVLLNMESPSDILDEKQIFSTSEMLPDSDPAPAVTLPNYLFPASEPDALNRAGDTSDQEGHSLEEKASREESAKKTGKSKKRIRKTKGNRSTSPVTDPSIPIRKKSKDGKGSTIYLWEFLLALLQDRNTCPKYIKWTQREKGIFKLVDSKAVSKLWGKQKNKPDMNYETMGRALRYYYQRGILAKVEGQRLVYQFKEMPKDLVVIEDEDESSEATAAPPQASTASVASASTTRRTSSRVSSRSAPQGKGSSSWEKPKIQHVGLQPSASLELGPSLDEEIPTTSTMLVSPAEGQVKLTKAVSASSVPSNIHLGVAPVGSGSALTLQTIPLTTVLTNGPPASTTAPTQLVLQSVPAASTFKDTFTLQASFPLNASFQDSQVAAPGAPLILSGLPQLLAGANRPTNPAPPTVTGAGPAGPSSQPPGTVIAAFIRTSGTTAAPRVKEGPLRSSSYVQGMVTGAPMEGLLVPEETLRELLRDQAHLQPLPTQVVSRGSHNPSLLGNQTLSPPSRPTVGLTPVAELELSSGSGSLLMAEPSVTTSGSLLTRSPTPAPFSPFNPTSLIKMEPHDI
Sequence of ETV1 (P50549 whole entry): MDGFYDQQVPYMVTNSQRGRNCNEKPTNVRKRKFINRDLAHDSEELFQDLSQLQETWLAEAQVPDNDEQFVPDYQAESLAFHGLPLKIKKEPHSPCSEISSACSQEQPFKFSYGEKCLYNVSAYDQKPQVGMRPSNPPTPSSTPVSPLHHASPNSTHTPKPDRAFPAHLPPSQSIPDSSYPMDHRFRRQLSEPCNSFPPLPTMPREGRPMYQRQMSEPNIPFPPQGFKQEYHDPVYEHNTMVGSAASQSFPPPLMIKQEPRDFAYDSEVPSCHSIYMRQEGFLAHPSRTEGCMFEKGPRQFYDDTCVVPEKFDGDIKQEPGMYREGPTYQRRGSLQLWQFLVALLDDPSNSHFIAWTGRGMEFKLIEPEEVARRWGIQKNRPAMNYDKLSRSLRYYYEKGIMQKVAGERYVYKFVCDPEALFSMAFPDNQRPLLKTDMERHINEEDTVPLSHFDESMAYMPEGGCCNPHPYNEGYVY
Sequence of HSF1 (Q00613 whole entry): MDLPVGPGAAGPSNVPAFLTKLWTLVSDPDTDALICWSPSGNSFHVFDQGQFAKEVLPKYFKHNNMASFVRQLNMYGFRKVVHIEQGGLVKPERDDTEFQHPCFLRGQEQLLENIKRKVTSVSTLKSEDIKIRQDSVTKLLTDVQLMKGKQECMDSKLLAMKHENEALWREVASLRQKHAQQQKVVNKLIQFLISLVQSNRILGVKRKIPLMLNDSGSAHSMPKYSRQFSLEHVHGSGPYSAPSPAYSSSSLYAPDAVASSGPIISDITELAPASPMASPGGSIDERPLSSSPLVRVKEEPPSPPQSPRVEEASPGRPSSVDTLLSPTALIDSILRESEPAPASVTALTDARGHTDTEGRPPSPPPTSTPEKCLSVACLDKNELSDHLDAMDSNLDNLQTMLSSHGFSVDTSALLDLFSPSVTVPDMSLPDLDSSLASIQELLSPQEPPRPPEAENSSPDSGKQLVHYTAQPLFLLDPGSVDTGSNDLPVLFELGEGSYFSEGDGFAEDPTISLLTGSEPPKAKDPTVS

As to AATCAT, the binding signal in [1] is 1.13 fold enrichment (6-mer frequency, TF over GST control); in test [2], 1.12 fold enrichment (6-mer frequency, TF over GST control); in [3] it was 1.19 fold enrichment (6-mer frequency, TF over GST control); in test [4], 1.12 fold enrichment (6-mer frequency, TF over GST control); in test [5], 1.16 fold enrichment (6-mer frequency, TF over GST control); in test [6], 1.17 fold enrichment (6-mer frequency, TF over GST control). Moreover, the binding signal is 1.07 fold enrichment (6-mer frequency, TF over GST control) in test [7]; 1.21 fold enrichment (6-mer frequency, TF over GST control) in test [8]; 1.1 fold enrichment (6-mer frequency, TF over GST control) in [9]; 1.15 fold enrichment (6-mer frequency, TF over GST control) in test [10]; 1.27 fold enrichment (6-mer frequency, TF over GST control) in [11]; 1.14 fold enrichment (6-mer frequency, TF over GST control) in test [12]. Moreover, the binding signal in test [13] was 1.06 fold enrichment (6-mer frequency, TF over GST control); in test [14] it was 1.12 fold enrichment (6-mer frequency, TF over GST control); in [15], 1.21 fold enrichment (6-mer frequency, TF over GST control); in test [16], 1.17 fold enrichment (6-mer frequency, TF over GST control); in [17], 1.39 fold enrichment (6-mer frequency, TF over GST control); in test [18], 1.15 fold enrichment (6-mer frequency, TF over GST control).
